# According to PubChem BioAssay (NCI):
# This is part of a sample that, as a whole, favours compounds with a hit. Of some 83,000 tested, about 20% had one in any assay.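 Percent growth is the endpoint: 0 to 100 indicates growth inhibition (40 means 60% inhibition), 0 means no net growth, and negative values indicate cell death.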 Active and inactive are the calls of the source. The calls were made as follows: active = growth percent below 10; inactive = the rest.
# System: OVCAR-4 ovarian
# Assay: NCI-60 one-dose screen, 48 h (100 = growth as untreated, 0 = no growth, -100 = all killed)
# Details: 10 µM unless noted
row,Structure (SMILES),growth
1,CC(=O)OCC(=O)[C@@]1(O)CC[C@H]2[C@@H]3CC(=C(Br)Br)C4=CC(=O)CC[C@]4(C)[C@H]3C(=O)C[C@@]21C,96.1% (inactive)
2,O=C1CCCCCCCCC(O)C(O)CCCC(c2cccs2)O1 (stereo not drawn),78.8% (inactive)
3,COC(=O)C1=C(C(=O)ONCCN(C)C)C2C=CC1(C(Cc1ccccc1)Nc1ccc(F)cc1)O2 (stereo not drawn),94.5% (inactive)
4,CS(=O)(=O)c1ccc(-c2cc3c(oc2=O)-c2ccccc2OC3O)cc1 (stereo not drawn),94% (inactive)
5,Clc1ccc(C2CC(c3cccc(Nc4ccncc4)c3)=NN2c2ccc(Cl)cc2)cc1 (stereo not drawn),-14.5% (active)
6,CCN(CC)CCCCCCNc1cc(OC)cc2cccnc12,44.6% (inactive)
7,Clc1cc(Cl)cc(N2N=C(c3cccc(Nc4ccncc4)c3)CC2c2ccc3c(c2)OCO3)c1 (stereo not drawn),14.9% (inactive)
8,CC(=O)N1N=C(c2cccc(Nc3ccncc3)c2)CC1c1ccc2c(c1)OCO2 (stereo not drawn),90.3% (inactive)
9,COc1cc(/C=C/C(=O)c2c(C)oc3nc[nH]c(=O)c23)ccc1O,101% (inactive)
10,Cc1ccc(C2C3CC4CCCCC4N3[C@@]3(C(=O)Nc4cc(Cl)ccc43)C2C(=O)c2nc3ccccc3[nH]2)cc1 (stereo partly drawn),30.6% (inactive)
11,CCCCCOc1ccc(/C=N/Nc2cc(C)nc3ccc(Br)cc23)cc1,4.88% (active)
12,C=C1C(=O)O[C@H]2[C@H]1CC/C(COC(=O)/C=C/c1c[nH]c3ccccc13)=C\CC[C@@]1(C)O[C@@H]21,-91.9% (active)
13,CCCCCN1C=C/C(=C\C(=O)N(C)c2ccc(Br)cc2)c2ccccc21,84.4% (inactive)
